# Shown are actives, neighbours in structure and some others; about 2.5% of the full set was active somewhere.
# MEKK2wt PB1 HTS – raises or lowers MEK5 binding to wildtype human MEKK2 PB1 domain; AID 1531; bead flow cytometry, Alexa488-MEK5 binding to MEKK2 WT; actives lie on both sides; hit rate 1.1% among 290,000; binding response (% of control), % at 10 µM; Q9Y2U5; in the data active means binding response below about 67% or above about 130%
# MEKK3 PB1 HTS – modulators (inhibitors or enhancers) of MEK5 binding to human MEKK3 PB1 domain; Q99759; bead-based flow cytometry, Alexa488-MEK5 binding to MEKK3; actives lie on both sides; 0 = blocked by unlabeled MEK5, 100 = vehicle; binding response (% of control), % at 10 µM; hit rate 1.4% among 290,000; AID 1529;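 active means binding response more than 3 SD above or below the average of its plate-row segment, actives on both sides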;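 further: Alexa488 bead fluorescence after subtracting the streptavidin-only scavenger bead signal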
# MEKK2mut PB1 HTS – signal of MEK5 binding to mutant human MEKK2 PB1 domain. bead flow cytometry, Alexa488-MEK5 binding to MEKK2 mutant. hit rate 0.35% among 290,000. percent response, % at 10 µM; in the data active means percent response above about 24%, passing the limit was not always enough
# GRK2 aptamer HTS – inhibitors of human GRK2 displacing RNA aptamer. hit rate 0.59% among 330,000. inhibition of aptamer binding, % at 10 µM. P25098. bead flow cytometry, FAM-aptamer displacement from GRK2. AID 488847;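 active means inhibition of aptamer binding above 40%, roughly 3 SD of noise, on plates passing a quality check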;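 further: median bead fluorescence of bound FAM aptamer so fluorescent compounds give negative values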
# Target sequence (P25098 whole entry, looked up): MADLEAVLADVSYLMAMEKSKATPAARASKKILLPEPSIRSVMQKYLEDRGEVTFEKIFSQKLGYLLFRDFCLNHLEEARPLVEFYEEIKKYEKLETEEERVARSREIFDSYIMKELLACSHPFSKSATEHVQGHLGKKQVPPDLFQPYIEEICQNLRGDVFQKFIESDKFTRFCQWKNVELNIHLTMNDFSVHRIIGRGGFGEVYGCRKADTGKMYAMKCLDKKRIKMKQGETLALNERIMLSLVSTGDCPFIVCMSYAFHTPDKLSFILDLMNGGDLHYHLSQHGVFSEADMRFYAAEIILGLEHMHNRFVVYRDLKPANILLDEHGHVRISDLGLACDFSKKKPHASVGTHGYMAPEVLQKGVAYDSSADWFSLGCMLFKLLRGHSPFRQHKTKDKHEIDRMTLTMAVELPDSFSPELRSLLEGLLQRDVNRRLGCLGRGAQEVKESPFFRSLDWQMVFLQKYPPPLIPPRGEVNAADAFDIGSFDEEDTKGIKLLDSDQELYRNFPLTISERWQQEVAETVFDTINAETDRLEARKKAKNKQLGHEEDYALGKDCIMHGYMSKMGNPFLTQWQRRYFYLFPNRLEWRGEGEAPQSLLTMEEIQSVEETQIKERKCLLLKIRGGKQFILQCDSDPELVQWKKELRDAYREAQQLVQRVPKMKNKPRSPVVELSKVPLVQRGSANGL
# MEKK2wt confirm – raises or lowers MEK5 binding to wildtype human MEKK2, retest. shares compounds with MEKK3 PB1 HTS. bead flow cytometry, Alexa488-MEK5 binding to MEKK2 WT; actives lie on both sides. binding response (% of control), % at 10 µM. hit rate 2.4% among 5,900. AID 1892; in the data active means binding response below about 16% or above about 210%; inactive means in between
# MEKK2mut-MEK5 – signal of MEK5 binding to mutant human MEKK2, retest; shares compounds with MEKK3 PB1 HTS; bead flow cytometry, Alexa488-MEK5 binding to MEKK2 mutant; percent response, % at 10 µM; hit rate 2% among 5,900; AID 1893; in the data active means percent response mostly above about 71%, no sharp cut-off; inactive means mostly below about 38%;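 further: higher means compound restores mutant binding toward wildtype level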
# MEKK3-MEK5 inh – confirmation of inhibitors of MEK5 binding to human MEKK3; shares compounds with MEKK3 PB1 HTS; bead flow cytometry, Alexa488-MEK5 binding to MEKK3; hits give low values; binding response (% of control), % at 10 µM; hit rate 1.8% among 5,900; AID 1894;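 active means binding response below 72% of control, or above a set upper limit, though filed actives all read lower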;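 further: 100% = DMSO only wells and 0% = binding blocked by excess unlabeled MEK5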
# Numbers without * were called inactive; . = not tested or not shown; [ ] = another dose, or the depositor's remark.
SMILES,MEKK2wt PB1 HTS,MEKK3 PB1 HTS,MEKK2mut PB1 HTS,GRK2 aptamer HTS,MEKK2wt confirm,MEKK2mut-MEK5,MEKK3-MEK5 inh
O=C1[C@@H]2[C@@H]3C[C@@H]([C@H]4ON=C(c5ccc(Cl)cc5Cl)[C@@H]34)[C@@H]2C(=O)N1C1CCCCC1,106,144*,3,0,96,-5,98
Cn1c(NC(=O)c2ccc(Cl)cc2)cc(=O)n(C)c1=O,107,136*,0,0,104,-5,104
c1ccc(-c2cc(NCCN3CCCCC3)c3ccccc3n2)cc1,139*,111,23,0,119,10,105
Nc1ccc(C(=O)N/N=C/c2cn(Cc3ccc(F)cc3)c3ccccc23)cc1,93,100,-2,0,.,.,.
Cc1nnc(NNS(=O)(=O)c2ccc(Cl)cc2)[nH]c1=O,106,112,0,0,.,.,.
CC(=O)c1c(C)[nH]c(C(=O)OCC(=O)c2c(N)n(C)c(=O)n(C)c2=O)c1C,105,100,1,1,.,.,.
CC1(C)CC(C)(O)N(Cc2ccccc2)C(=S)N1 (stereo not drawn),112,133*,1,0,101,2,101
O=C(CCN1C(=O)COc2ccccc21)NCCCN1CCc2ccccc2C1,93,87,-5,5,.,.,.
CN(C)CCCN(C(=O)C1COc2ccccc2O1)c1nc2ccc(F)cc2s1 (stereo not drawn),129,97,0,0,.,.,.
O=C1C(=O)N(CCN2CCOCC2)C(c2ccccn2)/C1=C(/O)c1ccccc1 (stereo not drawn),0.0*[inhibitor],0.0*[inhibitor],-27,0,108,7,108
NS(=O)(=O)c1cccnc1Nc1ccc(Cl)c(Cl)c1,.,.,.,0,.,.,.
NC1=NC(=O)/C(=C/c2cn(CCC(=O)O)nc2-c2ccc(Cl)cc2)S1,107,108,0,0,.,.,.
Cc1onc(-c2ccccc2Cl)c1C(=O)NCCn1c(C)cc2ccccc21,.,71*[inhibitor],-31,21,98,-7,98
O=S(=O)(Nc1ccc2c(c1)OCO2)c1ccc(F)c(F)c1,.,.,.,0,.,.,.
O=C(COc1ccc(N2C(=O)c3ccccc3C2=O)cc1)c1ccccc1,100,101,-1,3,.,.,.
CC1CCCC(NC(=O)C2CCN(C(=O)Nc3ccccc3)CC2)C1C (stereo not drawn),.,.,.,0,.,.,.
COC(=O)c1ccc(Oc2ccc(C(F)(F)F)cn2)cc1,129,152*,7,0,103,-2,96
COc1cc(/C=N/S(=O)(=O)CCc2ccccc2)cc(OC)c1O,103,128*,0,0,103,-1,100
COc1ccc(-c2[nH]ncc2CN2CCCCCCC2)c(OC)c1,223*,108,98*,0,214*,79*,112
CCC(=O)c1ccc(N2CCN(C(=O)c3cccs3)CC2)c(F)c1,103,101,-2,17,.,.,.
O=C(NS(=O)(=O)c1ccc(Cl)s1)c1ccccc1,193*,112,23,1,115,9,103
Nc1c(C(=O)NCCc2ccccc2)nnn1Cc1ccc(Cl)cc1,93,104,-3,1,.,.,.
O=C(c1ccc2snnc2c1)N1CCN(c2ccccc2)CC1,131,129*,8,0,92,-8,95
CCOC(=O)C(=NC(C)C)NNc1cc(Cl)ccc1Cl,104,141*,0,5,100,-1,100
CC(OC(=O)C1=COCCO1)C(=O)Nc1cc(S(=O)(=O)N2CCCCC2)ccc1Cl (stereo not drawn),73,75,-12,3,.,.,.
SMILES,MEKK2wt PB1 HTS,MEKK3 PB1 HTS,MEKK2mut PB1 HTS,GRK2 aptamer HTS,MEKK2wt confirm,MEKK2mut-MEK5,MEKK3-MEK5 inh
CCCCn1cc(SCC(=O)O)c2ccccc21,-1.0*[inhibitor],-1.0*[inhibitor],-21,3,101,0,102
Cc1cc2oc(=O)cc(CN(C)Cc3ccccc3Cl)c2cc1C,100,104,6,2,.,.,.
C/C(=N/NC(=O)CNC(=O)c1ccccn1)c1cccc([N+](=O)[O-])c1,99,100,1,0,.,.,.
CC(=O)N1CCN(S(=O)(=O)c2c(C)n(C)c(=O)n(C)c2=O)CC1,103,105,0,0,.,.,.
CNC(=O)CSc1nnc(C(C)C)n1C,122,136*,5,4,93,-6,96
O=S1(=O)CC(O)C(Nc2ccc(Cl)cc2)C1 (stereo not drawn),67,49*[inhibitor],-4,2,96,-9,97
Cc1cc(NC(=O)CCN2CCN(C/C=C/c3ccccc3)CC2)ccc1Br,149*,112,18,0,152,20,109
C=CCSc1nnc(CNC(=O)c2ccccc2C)n1C(C)C,121,140*,4,4,101,-3,96
COc1ccc(CNCCC(c2ccccc2)c2ccc(OC(C)C)cc2)cc1OC (stereo not drawn),151*,106,22,0,147,34,110
O=C1CCC([N+](=O)[O-])C(c2ccc(Br)cc2)N1 (stereo not drawn),105,133*,1,0,95,-6,101
Cc1cccc(C)c1NC(=O)C1(N(Cc2ccco2)C(=O)CC2NC(=O)NC2=O)CCCC1 (stereo not drawn),3.0*[inhibitor],3.0*[inhibitor],-16,0,104,6,109
CC(C)OC(=O)NC(Nc1ccccc1C(=O)O)(C(F)(F)F)C(F)(F)F,134,132*,29,7,101,1,100
O=C(N/N=C/c1ccc2ncccc2c1)c1cc(-c2cccs2)nc2ccccc12,30*[inhibitor],35*[inhibitor],-12,3,100,2,105
CCC(C(=O)NCc1ccc(F)cc1)N(Cc1cccs1)C(=O)c1snc(C(N)=O)c1N (stereo not drawn),93,97,-8,2,.,.,.
Cc1ccc(S(=O)(=O)NCCC(=O)N2CCC(C(N)=O)CC2)cc1C,.,.,.,0,.,.,.
O=C(CSc1ccc(-c2ccco2)nn1)NCc1ccc(F)cc1,100,112,0,0,.,.,.
COc1cc(C2NC(=O)NC(c3ccccc3)=C2C(C)=O)cc([N+](=O)[O-])c1O (stereo not drawn),98,99,-2,0,.,.,.
O=C(CNC(=O)c1ccc(N2C(=O)c3ccccc3C2=O)cc1)OCC(=O)c1ccccc1,96,96,-1,2,.,.,.
COc1ccc(Oc2ccc(C(F)(F)F)cc2NC(=O)c2ccc(C)cc2)cc1,135,142*,37,2,105,-2,103
CC(=O)NCCc1c[nH]c2ccc(OCc3ccccc3)cc12,.,.,.,0,.,.,.
Cc1cc(N/N=C/c2ccc(O)cc2)c2cccc(C)c2n1,209*,110,29*,0,134,21,107
